# PubChem BioAssay AID1159580 (chemical genetic matrix, 2015)
# Where “and” joins values, the source holds several entries; their conditions need not be identical. Equal values may be shown once. In all, about 5,500 compounds went through this assay and about 2,000 (36%) were called active. Inconclusive results (about 18%) are left out. No stated cut-off is given here; in the data, active means normalized growth mostly below about 0.91 (no sharp cut-off); inconclusive means no clear call, values can overlap the other calls; inactive means mostly above about 0.92. This is one part of the list.
# Assay: chemical genetic growth profiling, strain panel (AID 1159580);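 further: tested at 20 µM; growth read once vehicle control cultures reached saturation at 30 °C; 1 = growth at the plate median or of vehicle wells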
# Details: S. cerevisiae deletion strains, growth OD
compound,measurement,setting,value
COc1ccc2c(c1)O[C@@H]1COc3cc(OC)c(OC)cc3[C@@H]1C2=O,normalized growth,"locus YAL021C, strain ccr4, stronger effect = lower value",0.977 (inactive)
same,normalized growth,"locus YAL026C, strain drs2, stronger effect = lower value",0.694 (active)
same,normalized growth,"locus YAL030W, strain snc1, stronger effect = lower value",0.663 (active)
same,normalized growth,"locus YBL061C, strain skt5, stronger effect = lower value",0.707 (active)
same,normalized growth,"locus YBR009C, strain hhf1, stronger effect = lower value",0.34 (active)
same,normalized growth,"locus YBR021W, strain FUR4, stronger effect = lower value",0.897 (inactive)
same,normalized growth,"locus YBR023C, strain chs3, stronger effect = lower value",0.819 (active)
same,normalized growth,"locus YBR171W, strain sec66, stronger effect = lower value",0.965 (inactive)
same,normalized growth,"locus YBR229C, strain ROT2, stronger effect = lower value",0.997 (inactive)
same,normalized growth,"locus YBR231C, strain swc5, stronger effect = lower value",0.554 (active)
same,normalized growth,"locus YBR279W, strain paf1, stronger effect = lower value",0.527 (active)
same,normalized growth,"locus YCL011C, strain gbp2, stronger effect = lower value",0.674 (active)
same,normalized growth,"locus YCL016C, strain dcc1, stronger effect = lower value",0.614 (active)
same,normalized growth,"locus YCL029C, strain bik1, stronger effect = lower value",0.68 (active)
same,normalized growth,"locus YCL061C, strain MRC1, stronger effect = lower value",0.354 (active)
same,normalized growth,"locus YCL069W, strain vba3, stronger effect = lower value",0.384 (active)
same,normalized growth,"locus YCR088W, strain abp1, stronger effect = lower value",0.823 (active)
same,normalized growth,"locus YDL005C, strain med2, stronger effect = lower value",0.979 (inactive)
same,normalized growth,"locus YDL035C, strain GPR1, stronger effect = lower value",0.906 (inactive)
same,normalized growth,"locus YDL040C, strain nat1, stronger effect = lower value",0.967 (inactive)
same,normalized growth,"locus YDL074C, strain BRE1, stronger effect = lower value",0.676 (active)
same,normalized growth,"locus YDL101C, strain DUN1, stronger effect = lower value",0.669 (active)
same,normalized growth,"locus YDL134C, strain PPH21, stronger effect = lower value",0.68 (active)
same,normalized growth,"locus YDL185W, strain tfp1, stronger effect = lower value",0.935 (inactive)
same,normalized growth,"locus YDL192W, strain arf1, stronger effect = lower value",0.893 (active)
same,normalized growth,"locus YDR001C, strain nth1, stronger effect = lower value",0.97 (inactive)
same,normalized growth,"locus YDR069C, strain doa4, stronger effect = lower value",1.02 (inactive)
same,normalized growth,"locus YDR101C, strain arx1, stronger effect = lower value",0.913 (active)
same,normalized growth,"locus YDR137W, strain rgp1, stronger effect = lower value",0.995 (inactive)
same,normalized growth,"locus YDR150W, strain NUM1, stronger effect = lower value",0.977 (inactive)
same,normalized growth,"locus YDR159W, strain sac3, stronger effect = lower value",0.864 (inactive)
same,normalized growth,"locus YDR162C, strain NBP2, stronger effect = lower value",0.752 (active)
same,normalized growth,"locus YDR195W, strain ref2",0.842 (active)
same,normalized growth,"locus YDR297W, strain sur2, stronger effect = lower value",0.652 (active)
same,normalized growth,"locus YDR318W, strain mcm21, stronger effect = lower value",0.516 (active)
same,normalized growth,"locus YDR334W, strain swr1, stronger effect = lower value",0.427 (active)
same,normalized growth,"locus YDR335W, strain msn5, stronger effect = lower value",0.867 (active)
same,normalized growth,"locus YDR388W, stronger effect = lower value",0.975 (inactive)
same,normalized growth,"locus YDR392W, strain spt3, stronger effect = lower value",0.131 (active)
same,normalized growth,"locus YDR502C, strain sam2, stronger effect = lower value",0.831 (active)
same,normalized growth,"locus YEL003W, strain gim4, stronger effect = lower value",0.531 (active)
same,normalized growth,"locus YEL037C, strain rad23, stronger effect = lower value",0.981 (inactive)
same,normalized growth,"locus YEL061C, strain CIN8 (second series), stronger effect = lower value",0.257 (active)
same,normalized growth,"locus YEL061C, strain CIN8, stronger effect = lower value",0.315 (active)
same,normalized growth,"locus YER015W, strain faa2, stronger effect = lower value",0.693 (active)
same,normalized growth,"locus YER016W, strain bim1, stronger effect = lower value",0.818 (active)
same,normalized growth,"locus YER110C, stronger effect = lower value",0.799 (active)
same,normalized growth,"locus YER111C, strain swi4, stronger effect = lower value",0.423 (active)
same,normalized growth,"locus YER155C, strain BEM2 (second series), stronger effect = lower value",0.163 (active)
same,normalized growth,"locus YER155C, strain BEM2, stronger effect = lower value",0.426 (active)
same,normalized growth,"locus YER167W, strain BCK2, stronger effect = lower value",0.684 (active)
same,normalized growth,"locus YFR010W, strain ubp6, stronger effect = lower value",1.02 (inactive)
same,normalized growth,"locus YGL078C, strain dbp3, stronger effect = lower value",0.933 (inactive)
same,normalized growth,"locus YGL086W, strain mad1, stronger effect = lower value",0.458 (active)
same,normalized growth,"locus YGL167C, strain pmr1, stronger effect = lower value",0.974 (inactive)
same,normalized growth,"locus YGL173C, strain kem1, stronger effect = lower value",0.954 (inactive)
same,normalized growth,"locus YGL227W, strain vid30, stronger effect = lower value",0.28 (active)
same,normalized growth,"locus YGL240W, strain doc1, stronger effect = lower value",0.916 (inactive)
same,normalized growth,"locus YGL248W, strain PDE1, stronger effect = lower value",0.649 (active)
same,normalized growth,"locus YGL253W, strain hxk2, stronger effect = lower value",0.633 (active)
same,normalized growth,"locus YGR135W, strain pre9, stronger effect = lower value",0.786 (active)
same,normalized growth,"locus YGR252W, strain gcn5, stronger effect = lower value",0.755 (active)
same,normalized growth,"locus YHR013C, strain ard1, stronger effect = lower value",0.558 (active)
same,normalized growth,"locus YHR027C, strain rpn1, stronger effect = lower value",0.999 (inactive)
same,normalized growth,"locus YHR030C, strain SLT2, stronger effect = lower value",0.547 (active) and 0.988 (inactive)
same,normalized growth,"locus YHR079C, strain IRE1 (second series), stronger effect = lower value",0.814 (active)
same,normalized growth,"locus YHR079C, strain IRE1, stronger effect = lower value",0.97 (inactive)
same,normalized growth,"locus YHR094C, strain hxt1, stronger effect = lower value",0.699 (active)
same,normalized growth,"locus YHR129C, strain ARP1, stronger effect = lower value",0.489 (active)
same,normalized growth,"locus YHR142W, strain chs7, stronger effect = lower value",0.195 (active)
same,normalized growth,"locus YHR200W, strain rpn10, stronger effect = lower value",0.939 (inactive)
same,normalized growth,"locus YIL066C, strain RNR3, stronger effect = lower value",0.675 (active)
same,normalized growth,"locus YIL073C, strain SPO22, stronger effect = lower value",0.903 (inactive)
same,normalized growth,"locus YIL125W, strain kgd1, stronger effect = lower value",0.989 (inactive)
same,normalized growth,"locus YIR030C, strain dcg1, stronger effect = lower value",0.879 (active)
same,normalized growth,"locus YJL092W, strain hpr5, stronger effect = lower value",0.822 (active)
same,normalized growth,"locus YJL095W, strain BCK1 (second series), stronger effect = lower value",0.488 (active)
same,normalized growth,"locus YJL095W, strain BCK1, stronger effect = lower value",0.332 (active) and 0.966 (inactive)
same,normalized growth,"locus YJL115W, strain asf1, stronger effect = lower value",0.819 (active)
same,normalized growth,"locus YJL129C, strain trk1, stronger effect = lower value",0.441 (active)
same,normalized growth,"locus YJL134W, strain LCB3, stronger effect = lower value",0.935 (inactive)
same,normalized growth,"locus YJL154C, strain vps35, stronger effect = lower value",0.982 (inactive)
same,normalized growth,"locus YJL164C, strain tpk1, stronger effect = lower value",0.438 (active)
same,normalized growth,"locus YJL166W, strain qcr8, stronger effect = lower value",0.208 (active)
same,normalized growth,"locus YJL168C, strain set2, stronger effect = lower value",0.978 (inactive)
same,normalized growth,"locus YJL187C, strain SWE1 (second series), stronger effect = lower value",0.822 (active)
same,normalized growth,"locus YJL187C, strain SWE1, stronger effect = lower value",0.589 (active)
